Assay results as given in publication PMC4336329 (PLoS ONE, 2015).
Screen size: about 310,000 compounds; about 14,000 (4.5%) showed an effect of 50% or more. Effects have a minus sign here. Many of the other results were omitted from the sample, so strong results are more common in it than they were.

Molecular target: human ether-à-go-go-related gene (hERG) potassium channel (human, UniProt Q12809)
Assay: primary screen, population patch clamp on CHO cells stably expressing hERG; higher = less effect of the substance
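Further: peak tail current of the secondary pulse compared with the same well before compound.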

Sequence of human ether-à-go-go-related gene (hERG) potassium channel (Q12809 whole entry, looked up): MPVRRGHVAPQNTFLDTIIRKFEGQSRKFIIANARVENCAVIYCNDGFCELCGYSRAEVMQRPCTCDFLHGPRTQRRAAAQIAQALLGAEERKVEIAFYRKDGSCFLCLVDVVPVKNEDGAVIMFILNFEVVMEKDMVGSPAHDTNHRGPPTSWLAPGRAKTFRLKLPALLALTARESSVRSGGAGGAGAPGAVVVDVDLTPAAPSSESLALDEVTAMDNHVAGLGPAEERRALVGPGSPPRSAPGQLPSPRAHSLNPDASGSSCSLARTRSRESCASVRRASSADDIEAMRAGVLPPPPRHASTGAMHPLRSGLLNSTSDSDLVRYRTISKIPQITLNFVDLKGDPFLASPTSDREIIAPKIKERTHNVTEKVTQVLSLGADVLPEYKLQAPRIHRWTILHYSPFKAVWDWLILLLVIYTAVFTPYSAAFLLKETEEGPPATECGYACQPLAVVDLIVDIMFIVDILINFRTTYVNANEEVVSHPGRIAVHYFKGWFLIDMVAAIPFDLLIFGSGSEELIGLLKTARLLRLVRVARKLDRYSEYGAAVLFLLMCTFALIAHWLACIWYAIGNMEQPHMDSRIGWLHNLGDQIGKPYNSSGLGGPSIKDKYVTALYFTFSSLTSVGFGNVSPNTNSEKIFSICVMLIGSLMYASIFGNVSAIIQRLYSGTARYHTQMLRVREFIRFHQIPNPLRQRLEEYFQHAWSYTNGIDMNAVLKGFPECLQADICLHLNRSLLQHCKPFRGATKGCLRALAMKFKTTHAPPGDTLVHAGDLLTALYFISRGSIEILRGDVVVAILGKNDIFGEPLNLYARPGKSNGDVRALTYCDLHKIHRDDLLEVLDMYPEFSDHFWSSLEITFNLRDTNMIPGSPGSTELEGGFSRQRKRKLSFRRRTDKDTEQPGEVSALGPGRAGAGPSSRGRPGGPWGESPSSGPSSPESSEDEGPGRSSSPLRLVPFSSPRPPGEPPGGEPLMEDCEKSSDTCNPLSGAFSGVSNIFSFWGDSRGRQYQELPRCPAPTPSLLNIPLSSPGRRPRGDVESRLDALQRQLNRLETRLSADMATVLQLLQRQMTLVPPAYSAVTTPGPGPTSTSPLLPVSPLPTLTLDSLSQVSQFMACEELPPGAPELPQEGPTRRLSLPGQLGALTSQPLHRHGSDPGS

Structure (SMILES)	hERG current change (%, negative = inhibition) at 10uM [%]
O=C(COc1ccccc1[N+](=O)[O-])Nc1ccccc1N1CCCC1	-29.1
O=C(CCl)NN=C(c1ccccc1)c1ccccc1	0.333
Cc1ccc(S(=O)(=O)N(C)C)cc1NC(=O)COC(=O)Cc1ccsc1	-79
COc1ccc(C(CNC(=O)c2cc3ccccc3cc2O)N2CCOCC2)cc1 (stereo not shown)	-3.36
O=C(CNC(=O)C1COc2ccccc2O1)N/N=C\c1ccc(Br)cc1 (stereo not shown)	-20.1
CC1(C)NC(=O)N(CC(O)COC2CCCCC2)C1=O (stereo not shown)	8.64
COc1cccc(NC(=O)[C@H](CC(C)C)NC(=O)[C@@H]2Cc3ccccc3CN2)c1	-16
CCn1cc(C(=O)NCCCN2CC(C)CC(C)C2)c(=O)c2cc(S(=O)(=O)N(C)C)ccc21 (stereo not shown)	-55.5
COc1ccc(S(=O)(=O)N2CCOCC2)cc1C(=O)Nc1cc(C)on1	2.19
Cc1ccc(S(=O)(=O)N2CCN(C(=O)COC(=O)c3c(C)noc3C)CC2)c(C)c1	-18.8
COc1ccc(NC(=O)CCSc2ccc3ccccc3n2)cc1	-11.7
COc1cccc(C(=O)c2c[nH]c(C(=O)NCCCN(C)C)c2)c1	-4.75
Cc1ccc(S(=O)(=O)NN=C2CCC(C(C)(C)C)CC2)cc1[N+](=O)[O-] (stereo not shown)	-8.37
CCOC(=O)C1=C(C)Nc2ccccc2N=C1NC(=O)c1cccc(S(=O)(=O)NCc2ccccc2)c1	-19.4
O=C(/C=C/c1ccc(Cl)cc1Cl)N1CCN(c2ccc([N+](=O)[O-])c(N3CCOCC3)c2)CC1	-34.5
CN1CCN(c2ccc(NS(=O)(=O)c3ccc(Cl)cc3)cn2)CC1	-40.2
CCC(Oc1ccccc1)C(=O)Nc1ccc(C)c(S(=O)(=O)N2CCOCC2)c1 (stereo not shown)	-18
O=C(c1ccccc1)C1CCN(CC(=O)N2CCN(c3ccccc3)CC2)CC1	-14.9
O=C(CN1CCN(S(=O)(=O)c2ccccc2)CC1)Nc1ccc(Cl)c([N+](=O)[O-])c1	-65
O=c1c2cc(Cl)ccc2nc(-c2ccccc2Cl)n1O	16.4
N=c1c(C(=O)NCc2ccco2)cc2c(=O)n3ccccc3nc2n1CC1CCCO1 (stereo not shown)	-76
COc1ccc(NCC(=O)N/N=C/c2cc([N+](=O)[O-])ccc2N2CCCC2)cc1	-7.82

Structure (SMILES)	hERG current change (%, negative = inhibition) at 10uM [%]
CC(=O)N1c2ccc(S(=O)(=O)NCCC(=O)NCCc3cccc(C)c3)cc2CC1C (stereo not shown)	-4.31
N=c1c(S(=O)(=O)c2ccccc2)cc2c(=O)n3ccccc3nc2n1CC1CCCO1 (stereo not shown)	-34
CC(C)Nc1nc(NC(C)C)nc(OCCOC(=O)Nc2ccccc2)n1	-24.5
CC1Cc2ccccc2N1S(=O)(=O)c1cccc(C(=O)NCCCn2ccnc2)c1 (stereo not shown)	-50.1
CC1CCCN(CCOCCOc2ccc(Br)cc2Cl)C1.O=C(O)C(=O)O (stereo not shown)	-71
COc1ccc(Cl)cc1NC(=O)C1CCCN(S(C)(=O)=O)C1 (stereo not shown)	5.29
O=C(CN1CCN(Cc2ccccc2)CC1)N/N=C/C=C/c1ccccc1[N+](=O)[O-]	-74.2
CCOC(=O)c1cccnc1SC(CC)C(=O)NCc1ccco1 (stereo not shown)	-31.5
O=C(CCc1ccccc1)N1CCN(c2ccccc2F)CC1	15.9
CN(C(=O)c1ccco1)c1nc(-c2ccc(Cl)cc2)cs1	8.09
Nc1c(Cl)c(Cl)nc(C(=O)OCC(=O)NC2CCCCC2)c1Cl	-58.2
COc1ccc(OCC(O)Cn2ccnc2C)cc1 (stereo not shown)	5.09
CCOC(=O)C1CCN(C2CCN(C(=O)c3oc4c(F)cccc4c3C)CC2)CC1	-71.1
O=C(OCCN=C1NS(=O)(=O)c2ccccc21)C1CC(=O)N(c2ccc(Cl)cc2)C1 (stereo not shown)	-7.04
C=CCNC(=O)CN1CCC(c2nc3ccccc3[nH]2)CC1	7.7
CCOC(=O)C(CC)/C(C)=N\NC(=O)c1cccc(C)c1 (stereo not shown)	35.5
COc1ccc(CNc2nc3ccccc3n2CCN2CCCCC2)cc1	-59.7
O=C(c1cc(F)ccc1F)C1CCCN(C(=O)CSc2ccccn2)C1 (stereo not shown)	-31.9
CCCCCCn1c(SCC(C)C)nc2c1c(=O)[nH]c(=O)n2C	10.3
CCOc1cc(CNCCN(C)C)c(Cl)cc1OCC(=O)NCCc1ccccc1.Cl	-10.8
O=C(Nc1nc2ccccc2n1CCN1CCOCC1)c1ccccc1	-6.69
COc1ccc(NC(=O)COc2ccc(C)cc2)c([N+](=O)[O-])c1	7

Structure (SMILES)	hERG current change (%, negative = inhibition) at 10uM [%]
Cc1ncoc1C(=O)N1CCCC(C(=O)c2ccc3c4c(cccc24)CC3)C1 (stereo not shown)	-15.5
Cc1ccccc1NC(=O)COC(=O)Cc1ccsc1	12.7
O=C1CC(C(=O)N2CCN(c3ccc(F)cc3)CC2)CN1CCc1ccccc1 (stereo not shown)	-50.5
Brc1c(CSc2nc3ccccc3s2)nc2ncccn12	-69.7
CCn1cc(C(=O)NC2CCCCC2)c(=O)c2ccc(C)nc21	8.6
C/C(=N\NC(=O)c1c(Br)c(C)nn1C)c1cccc(NC(=O)C2CCC2)c1	-19.4
Cc1ccc(S(=O)(=O)NCCC(c2ccc(F)cc2)c2ccco2)cc1 (stereo not shown)	10.8
COc1ccc(CN(Cc2cc3cc(OC)c(OC)cc3[nH]c2=O)C(=O)NC2CCCCC2)cc1	7.13
NS(=O)(=O)c1ccc(NC(=O)CN2CCN(S(=O)(=O)c3ccc(F)cc3)CC2)cc1	7.15
CCn1nc(C)c(Br)c1C(=O)Sc1ccccc1Cl	21.2
O=C(CN1CCN(c2ccc(F)cc2)CC1)Nc1nccs1	-1.39
CC(=O)Nc1ccc(NC(=O)CSc2nccn2Cc2ccc(Cl)cc2)cc1	-9.56
CCc1cc(C(c2cccc(OC)c2)N2CCOCC2)c(NC(=O)c2ccccc2)s1 (stereo not shown)	-1.91
O=C(COc1ccccc1Cl)NC(=O)NC1CCCCC1	5.11
COCCNC(C(=O)Nc1ccc([N+](=O)[O-])cc1Br)c1ccccc1 (stereo not shown)	-74
CCCc1c(-c2ccc(O)cc2)nn(-c2ccc(O)cc2)c1-c1ccc(O)cc1	12.6
COc1ccc(S(=O)(=O)N(C)CC(=O)NCCN2CCOCC2)cc1Cl	6.98
c1ccc2c(c1)OCCOCCOCCOCCOCCOc1ccccc1OCCOCCOCCO2	-59.2
Cc1cc(OCC(=O)Nc2cnn(CCCC(=O)O)c2)ccc1Cl	18
CCCN1Cc2cccc(C(=O)NC(CC(=O)OCC)c3ccc(OC(C)C)cc3)c2C1=O (stereo not shown)	-37.6
COCCn1c(Br)nc2c1c(=O)n(C)c(=O)n2C	8.14
COc1cccc(OCc2nnc(SC)n2C)c1	-7.06

Structure (SMILES)	hERG current change (%, negative = inhibition) at 10uM [%]
Cc1cc(Cl)ccc1OCC(=O)Nc1nc(-c2cccs2)cs1	15.6
COC(=O)C1(C)CC1(c1ccccc1)c1ccccc1 (stereo not shown)	-3.98
O=C(CN1CCCCC1)N1CCCc2ccccc21.O=C(O)C(=O)O	2.82
COc1ccc(N2CC(C(=O)N/N=C/c3cc([N+](=O)[O-])ccc3O)CC2=O)cc1 (stereo not shown)	-8.45
O=C(COc1ccc(Br)cc1CNC1CCCCC1)NCCc1ccccc1	-77
COc1ccc(C2/C=C\CN(CC(C)C)CC(=O)N2Cc2ccc(F)cc2)cc1 (stereo not shown)	-6.03
O=C(O)CCC(=O)N1CCN(c2ncccc2C(F)(F)F)CC1	9.74
CCn1c(SCc2ccc(C#N)cc2)nnc1-c1cccc(Cl)c1	-73.6
CSc1ccc(CN2CCN(C(=O)CC(C)C)CC2)cc1	9.42
CC1CCN(CCc2nc3cc(NS(=O)(=O)c4ccccc4)ccc3n2C)CC1	-65.5
COc1cccc(OC)c1C(=O)Nc1ccccc1N1CCCC1	-74.6
COC(=O)c1nn(-c2ccc(F)cc2)ccc1=O	8.12
CCN(CC)S(=O)(=O)c1ccc(C(=O)OCC(=O)Nc2sc3c(c2C#N)CCCCC3)cc1	8.12
COC(=O)c1ccccc1NC(=O)NCc1ccccc1	-3.24
CN1CCN(CCc2nc3cc(NC(=O)COc4ccc(Cl)cc4)ccc3n2C)CC1	-61
Cc1cc(=O)n(Cc2ccccc2)c2ccccc12	4.79
Cc1oc(-c2cccc(Cl)c2)nc1CS(=O)(=O)CC(=O)NCCN1CCCC1	-0.675
COc1ccc(CCC(=O)N2CCN(S(=O)(=O)c3ccc(OC)cc3)CC2)cc1	-8.45
O=C(NC(=S)Nc1ncccn1)c1ccccc1Cl	11.8
O=C(c1ccco1)N1CCN(C(=S)NC2CC3CCC2C3)CC1 (stereo not shown)	-67.3
O=C(O)COc1ccccc1/C=N/NC(=O)CSc1nc2ccccc2s1	9.71
CCN(CC(=O)NCc1cccs1)C(=O)c1ccccc1F	9.12
